Source: article PMC4552634, “A New Set of Chemical Starting Points with Plasmodium falciparum Transmission-Blocking Potential for Antimalarial Drug Discovery” (PLoS ONE, 2015)
Hit rate of the full screen: of about 13,000 compounds, about 3,200 (25%) showed an effect of 50% or more. Some of the results follow.

Each compound was assayed on P. falciparum stage V gametocytes. Conditions: 48 h, 5 µM; inhibitor.
Parameters: BacTiter-Glo ATP luminescence viability of purified stage V gametocytes in 384-well plates, per cent inhibition versus DMSO
For `CN(Cc1ccccc1)C1CCCN(c2cc(NC(=O)c3ccc(F)cc3)ccn2)C1` (stereo not drawn) [TCMDC-135021], the “% Inhibition” value was -22.03%.
In the case of `Cc1cc(OCCCN2CCN(CCN3CCOCC3)CC2)ccc1NC(=O)COc1ccc(Cl)cc1C(=O)c1cc(Cl)cc(C#N)c1` [TCMDC-135999], the “% Inhibition” value is reported as 30.59%.
In the case of `c1ccc(C2CCC(N3CCC(N4CCCC4)CC3)CC2)cc1` (stereo not drawn) [TCMDC-124349], the “% Inhibition” value is reported as 3.112%.
For `Cc1ccc2nc(-c3ccc(C(=O)NC4CCN(Cc5ccccc5)CC4)s3)[nH]c2c1` [TCMDC-140399], the “% Inhibition” value was -1.012%.
For `O=C(Nc1cccc(CN2CCCN(Cc3ccccc3)CC2)c1)c1ccc(-c2ccccc2)cc1` [TCMDC-134589], the “% Inhibition” value was -25.71%.
With `CC1CCc2c(C(=O)Nc3c(F)cc(F)cc3Br)csc2C1` (stereo not drawn) [TCMDC-125219] the “% Inhibition” value was 6.238%.
For `Cc1nc(-c2ccc3c(c2)CCN(CCC2CCC(NC(=O)c4cc5cccc(Cl)c5[nH]4)CC2)CC3)no1` (stereo not drawn) [TCMDC-140071], the “% Inhibition” value was -33.37%.
`COC(=O)c1ccc(CC(C)NCC(O)c2cccc(OC(F)(F)F)c2)cc1` (stereo not drawn) [TCMDC-131487] was tested, and the “% Inhibition” value was 26.86%.
With `CC(C)Cn1c(Sc2ccc(C#N)c([N+](=O)[O-])c2)nnc1-c1ccccc1Cl` [TCMDC-135609] the “% Inhibition” value was 54.29%.
`Cc1ccc(NC(=O)Nc2ccc(Cn3ncc(N4CCCNCC4)c(Cl)c3=O)cc2)cc1` [TCMDC-133332] was tested, and the “% Inhibition” value was 5.468%.
In the case of `NC1=NC(c2ccccc2)(c2ccccc2)C(=O)N1Cc1ccc(-c2ccncc2)cc1` [TCMDC-136894], the “% Inhibition” value is reported as 25.37%.
For `Fc1ccc2nc(-c3cccc(-c4ccc(CN5CCCCC5)cc4)c3)[nH]c2c1` [TCMDC-133887], the “% Inhibition” value was 2.75%.
In the case of `CCCCCOc1ccc(N2C(N)=NC(N)=NC2(C)C)cc1` [TCMDC-137711], the “% Inhibition” value is reported as 13.1%.
`C[C@H](CNc1ccnc(Nc2ccc3[nH]c(=O)[nH]c3c2)n1)c1ccccc1` [TCMDC-136804] was tested, and the “% Inhibition” value was -43.48%.
`O=C(Cn1c(SCc2cccc(F)c2F)cc(=O)c2ccccc21)N(CCn1ccnc1)Cc1ccc(-c2ccc(C(F)(F)F)cc2)cc1` [TCMDC-141468] was tested, and the “% Inhibition” value was 91.6%.
`O=C(Nc1ccc2c(c1)CCNCC2)Nc1ccc2ccccc2c1` [TCMDC-133733] was tested, and the “% Inhibition” value was -8.361%.
In the case of `COc1ccc(-c2ccc(S(=O)(=O)Nc3cc4c(cc3OC(C)C)CCNCC4)cc2)cc1` [TCMDC-141481], the “% Inhibition” value is reported as 37.39%.
In the case of `CC=Cc1cc(Cc2cnc(N)nc2N)cc(CCC)c1OC` [TCMDC-137634], the “% Inhibition” value is reported as -1.983%.
`COc1ccc2nccc(NC(=O)OC3CCC(NCc4ccc5c(n4)NC(=O)CS5)CC3)c2c1` (stereo not drawn) [TCMDC-141555] was tested, and the “% Inhibition” value was -20.26%.
For `O=C(CCCc1ccccc1)Nc1cccc(N2CCC(N3CCN(c4ccccc4O)CC3)CC2)c1` [TCMDC-124664], the “% Inhibition” value was -59.43%.
`CN(CC(=O)Nc1ccc(F)cc1)C(=O)c1ccc(-c2ccc(F)cc2)o1` [TCMDC-125342] was tested, and the “% Inhibition” value was 61.72%.
In the case of `COc1cc(F)c2ncc(Cl)c(CCN3CCC(NCc4ccc5c(n4)NC(=O)CO5)CC3)c2c1` [TCMDC-135621], the “% Inhibition” value is reported as -16.17%.
In the case of `O=S(=O)(Nc1ccc(CCN2CCCCC2CCN2CCCC2)cc1)c1ccc(-c2ccccc2)cc1` (stereo not drawn) [TCMDC-134095], the “% Inhibition” value is reported as 70.29%.
In the case of `CC(C)CN(Cc1c(O)ccc2[nH]c(-c3ccc(F)cc3F)nc12)CC(C)C` [TCMDC-136358], the “% Inhibition” value is reported as -65.39%.
`CC(C)Cc1cnc2nc(N)nc(N)c2c1` [TCMDC-137923] was tested, and the “% Inhibition” value was 48.38%.
For `c1ccc(C23N=C(Nc4nc5ccccc5[nH]4)NC2(c2ccccc2)NC(Nc2nc4ccccc4[nH]2)=N3)cc1` (stereo not drawn) [TCMDC-139082], the “% Inhibition” value was -85.59%.
In the case of `Cc1cccc(CNc2nc(C)cc(N[C@@H](CC(C)C)C(=O)NCCOc3ccccc3)n2)c1` [TCMDC-134892], the “% Inhibition” value is reported as -42.27%.
In the case of `CCCc1cc(C(=O)N[C@@H](Cc2ccccc2)[C@H](O)CNC(C)(C)c2cccc(OC)c2)c(F)c(N2CCCC2=O)c1` [TCMDC-135396], the “% Inhibition” value is reported as 48.39%.
`CCCCCn1c(Sc2ccc(C#N)c([N+](=O)[O-])c2)nnc1-c1ccccc1` [TCMDC-135606] was tested, and the “% Inhibition” value was 38.34%.
With `Cc1[nH]c(C)c(-c2ccc(OCc3cccc(C(F)(F)F)c3)nc2)c(=O)c1Br` [TCMDC-135656] the “% Inhibition” value was 74.31%.
For `CC1CCCN(C(=O)C(C)Nc2cc(Cl)ccc2N2CCOCC2)C1` (stereo not drawn) [TCMDC-125110], the “% Inhibition” value was 85%.
With `COc1cccc2cc(C(=O)N[C@@H](CC(C)C)C(=O)N[C@H](C=NN(C)C(=O)OC(C)(C)C)Cc3ccccc3)oc12` [TCMDC-136133] the “% Inhibition” value was 30.7%.
In the case of `O=C(NC1CCN(Cc2ccccc2)CC1)c1cccc(-c2nc3ccc(Cl)cc3[nH]2)c1` [TCMDC-140425], the “% Inhibition” value is reported as 27.77%.
With `CC(C)c1ccc(Nc2nc(NCCc3cnc[nH]3)nc(NCc3ccccc3)n2)cc1` [TCMDC-139741] the “% Inhibition” value was -6.505%.
In the case of `Cc1cc(N(C)C)nc(Nc2ccc(NS(=O)(=O)c3ccccc3)cc2)n1` [TCMDC-124952], the “% Inhibition” value is reported as 7.952%.
In the case of `CCCCc1cc(NCC)nc(Nc2ccc(F)cc2)n1` [TCMDC-134009], the “% Inhibition” value is reported as 8.286%.
For `CN1CCN(Cc2cc3cc(NC(=O)/C=C/c4cccc(Cl)c4)ccc3s2)CC1` [TCMDC-135630], the “% Inhibition” value was -63.97%.
In the case of `CN1CCC(NCc2ccc(-c3ccc(C(F)(F)F)cc3)cc2)CC1` [TCMDC-141094], the “% Inhibition” value is reported as -30.31%.
For `CCc1ccc(CN2CCC(CN(c3ccc(N4CCOCC4)c(F)c3)S(=O)(=O)c3ccc(C(C)(C)CC)cc3)CC2)cc1` [TCMDC-135290], the “% Inhibition” value was -12.43%.
With `Cc1noc(C)c1-c1cccc(CNCc2cccc(-c3cccc(-c4nc5cccc(C)c5[nH]4)c3)c2)c1.O=C(O)C(F)(F)F` [TCMDC-133050] the “% Inhibition” value was -47.47%.
`Fc1ccc(CNc2ncc(-c3ccsc3)c(-c3nccs3)n2)cc1` [TCMDC-125372] was tested, and the “% Inhibition” value was 57.46%.
With `O=[N+]([O-])c1ccc(Oc2c(Cl)cc(S(=O)(=O)N3CCC(CN4CCC(c5c[nH]c6ccccc56)CC4)CC3)cc2Cl)c(Cl)c1` [TCMDC-140169] the “% Inhibition” value was -22.29%.
`O=C(c1cc2nc3c(c(C(F)(F)F)n2n1)CCc1ccccc1-3)N1CCN2CCCC2C1` (stereo not drawn) [TCMDC-123850] was tested, and the “% Inhibition” value was 0.1952%.
With `CCCC1N=C(N)N=C(N)N1c1cccc(C(F)(F)F)c1` (stereo not drawn) [TCMDC-131298] the “% Inhibition” value was -25.37%.
For `CNCCNCc1cccc(-c2cccc(-c3nc4ccc(F)cc4[nH]3)c2)c1` [TCMDC-132840], the “% Inhibition” value was 70.05%.
For `COc1ccccc1-c1[nH]c2ccccc2c1CN1CCC(c2c(C)cccc2C)CC1` [TCMDC-141628], the “% Inhibition” value was 83.13%.
For `CCOc1cc(C(=O)NC2CCN(Cc3ccccc3)CC2)ccc1-c1nc2cc(Cl)c(Cl)cc2[nH]1` [TCMDC-140080], the “% Inhibition” value was -6.754%.
In the case of `CS(=O)(=O)c1cccc2sc(N3CCN(C(=O)c4ccc([N+](=O)[O-])o4)CC3)nc12` [TCMDC-124930], the “% Inhibition” value is reported as 105%.
With `COc1ccc(NC(=O)Nc2ccc(-c3cccc(-c4nc5ccccc5[nH]4)c3)cc2)cc1` [TCMDC-133250] the “% Inhibition” value was -9.476%.
For `CC(C)N1CCC(N(Cc2ccc(-c3ccc(C(F)(F)F)cc3)cc2)C(=O)Cn2c(CCc3cccc(F)c3F)cc(=O)c3ccccc32)CC1` [TCMDC-141141], the “% Inhibition” value was 111.4%.
For `CC(=O)Nc1cccc(C(=O)Nc2ccc(-c3cccc(-c4nc5ccc(C(F)(F)F)cc5[nH]4)c3)cc2)c1` [TCMDC-132140], the “% Inhibition” value was -29.21%.
`O=C(NCCN1CCCC1)c1ccc(-c2cccc(-c3nc4ccc(F)cc4[nH]3)c2)cc1` [TCMDC-132321] was tested, and the “% Inhibition” value was -17.02%.
For `N=c1n(Cc2ccccc2)c2ccccc2n1CC(O)c1ccc(Cl)cc1` (stereo not drawn) [TCMDC-124078], the “% Inhibition” value was 66.41%.
`CCCNCc1ccc(-c2ccc(CN(CCOC)C(=O)c3cscn3)cc2)nc1` [TCMDC-141525] was tested, and the “% Inhibition” value was 101.5%.
In the case of `OC(CNCc1ccco1)Cn1c2ccc(Br)cc2c2cc(Br)ccc21` (stereo not drawn) [TCMDC-124071], the “% Inhibition” value is reported as 6.388%.
With `O=C(CC1SC(N2N=C(c3cccs3)CC2c2ccccc2)=NC1=O)Nc1ccccc1F` (stereo not drawn) [TCMDC-124761] the “% Inhibition” value was 0.7985%.
With `COC(=O)c1ccc(CC(C)NCC(O)c2cccc(C(F)(F)F)c2)c(Cl)c1` (stereo not drawn) [TCMDC-131468] the “% Inhibition” value was 4.686%.
For `COc1ccc(Nc2nc(NC3CCN(Cc4ccccc4)CC3)cc(-c3ccncc3)n2)cc1` [TCMDC-134021], the “% Inhibition” value was -30.5%.
In the case of `Cc1cnccc1/C=C/c1cccc(OCCN2CCc3ccc(S(C)(=O)=O)cc3CC2)c1` [TCMDC-135875], the “% Inhibition” value is reported as 13.2%.
With `O=C(/C=C/c1ccc(C(F)(F)F)cc1)NCCCCCN1CCCN(C(=O)Nc2ccc(Cl)c(Cl)c2)CC1` [TCMDC-136104] the “% Inhibition” value was -57.55%.
`O=C(NNC(=O)c1ccc(CCN2CCC(c3nc(COCC(F)(F)F)c(-c4ccc(F)cc4)o3)CC2)cc1)Nc1ccc(Oc2ccccc2)cc1` [TCMDC-131906] was tested, and the “% Inhibition” value was -12.54%.
In the case of `CN(C)c1ccc(-c2csc(C(=O)NCC3CCN(Cc4ccc(C(C)(C)C)cc4)C3)c2)cc1` (stereo not drawn) [TCMDC-134449], the “% Inhibition” value is reported as 80.7%.
`COc1cccc(-c2ccc3c(-c4ccc(F)cc4)cnc(N)c3c2)c1` [TCMDC-134514] was tested, and the “% Inhibition” value was 40.73%.
